Test results from ChEMBL document CHEMBL1961873, “Compounds: GSK PKIS; Assays: Nanosyn kinase panel” (2012).

Key:
[1] = molecular target: Protein kinase C gamma type (Homo sapiens) (UniProt P05129); details: at 1 µM;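 note: each value is an averaged percent inhibition of the enzyme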
[2] = molecular target: T1, Protein kinase C iota type (Homo sapiens) (UniProt P41743); details: at 0.1 µM
T1 sequence (whole entry): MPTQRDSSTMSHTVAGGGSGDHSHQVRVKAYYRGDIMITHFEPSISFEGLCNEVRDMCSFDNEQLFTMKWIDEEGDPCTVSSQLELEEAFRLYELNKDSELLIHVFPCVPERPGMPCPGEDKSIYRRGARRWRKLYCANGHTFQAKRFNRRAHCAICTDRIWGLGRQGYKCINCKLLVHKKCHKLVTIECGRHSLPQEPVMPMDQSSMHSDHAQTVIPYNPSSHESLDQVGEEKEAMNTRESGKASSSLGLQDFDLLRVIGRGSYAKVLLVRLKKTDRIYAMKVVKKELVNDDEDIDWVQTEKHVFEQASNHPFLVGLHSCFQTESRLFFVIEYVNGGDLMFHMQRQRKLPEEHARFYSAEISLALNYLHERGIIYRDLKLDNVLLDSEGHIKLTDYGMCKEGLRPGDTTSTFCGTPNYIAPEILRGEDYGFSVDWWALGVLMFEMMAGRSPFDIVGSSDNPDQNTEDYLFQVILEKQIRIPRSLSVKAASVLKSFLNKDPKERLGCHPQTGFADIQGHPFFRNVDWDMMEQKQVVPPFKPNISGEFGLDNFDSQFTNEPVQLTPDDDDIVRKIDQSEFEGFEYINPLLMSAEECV

[3] = molecular target: T1, Protein kinase C iota type (Homo sapiens); details: at 1 µM
[4] = molecular target: Protein kinase C theta type (Homo sapiens) (UniProt Q04759); details: at 0.1 µM
Chain of Protein kinase C theta type (Homo sapiens) (Q04759 whole entry, looked up): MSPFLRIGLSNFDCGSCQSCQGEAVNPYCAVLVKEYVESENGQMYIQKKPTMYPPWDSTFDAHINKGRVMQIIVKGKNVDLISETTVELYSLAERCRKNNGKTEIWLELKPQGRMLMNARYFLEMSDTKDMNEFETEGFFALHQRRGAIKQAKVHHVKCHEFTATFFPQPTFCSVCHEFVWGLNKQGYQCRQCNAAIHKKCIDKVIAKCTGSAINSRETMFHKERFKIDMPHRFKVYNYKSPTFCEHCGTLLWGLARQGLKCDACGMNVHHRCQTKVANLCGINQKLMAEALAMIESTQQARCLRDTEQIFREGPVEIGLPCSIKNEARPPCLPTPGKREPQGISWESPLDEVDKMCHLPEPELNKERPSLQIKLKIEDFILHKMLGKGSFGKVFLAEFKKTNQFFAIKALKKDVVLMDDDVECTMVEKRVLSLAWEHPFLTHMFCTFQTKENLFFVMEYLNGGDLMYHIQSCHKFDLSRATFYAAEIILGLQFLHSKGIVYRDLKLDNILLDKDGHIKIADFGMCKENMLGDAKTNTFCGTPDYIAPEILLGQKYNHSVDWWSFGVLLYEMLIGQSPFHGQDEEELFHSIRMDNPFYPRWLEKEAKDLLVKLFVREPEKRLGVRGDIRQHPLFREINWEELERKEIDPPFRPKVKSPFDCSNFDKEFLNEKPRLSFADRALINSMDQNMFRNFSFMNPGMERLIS

[5] = molecular target: Protein kinase C theta type (Homo sapiens) (UniProt Q04759); details: at 1 µM
[6] = molecular target: Protein kinase C beta type (Homo sapiens) (UniProt P05771); details: at 0.1 µM
Chain of Protein kinase C beta type (Homo sapiens) (P05771 2-671 limits assumed): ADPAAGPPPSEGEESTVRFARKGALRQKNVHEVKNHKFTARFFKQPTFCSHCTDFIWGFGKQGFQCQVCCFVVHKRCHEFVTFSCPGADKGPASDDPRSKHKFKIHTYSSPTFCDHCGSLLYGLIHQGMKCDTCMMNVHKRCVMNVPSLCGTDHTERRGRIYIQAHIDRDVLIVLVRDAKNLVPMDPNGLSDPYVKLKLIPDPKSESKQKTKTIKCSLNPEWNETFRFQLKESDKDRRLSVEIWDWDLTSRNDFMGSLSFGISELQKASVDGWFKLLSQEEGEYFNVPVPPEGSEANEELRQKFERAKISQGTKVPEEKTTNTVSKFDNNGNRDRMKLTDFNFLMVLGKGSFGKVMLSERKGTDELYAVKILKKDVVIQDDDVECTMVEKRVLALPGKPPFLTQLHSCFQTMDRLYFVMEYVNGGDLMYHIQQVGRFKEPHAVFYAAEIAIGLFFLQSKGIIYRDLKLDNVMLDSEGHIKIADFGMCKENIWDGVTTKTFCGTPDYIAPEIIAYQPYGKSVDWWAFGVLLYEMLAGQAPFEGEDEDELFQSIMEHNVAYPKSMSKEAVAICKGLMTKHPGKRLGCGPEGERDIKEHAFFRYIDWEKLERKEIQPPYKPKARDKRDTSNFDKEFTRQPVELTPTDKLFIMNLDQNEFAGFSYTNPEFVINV

[7] = molecular target: Protein kinase C beta type (Homo sapiens) (UniProt P05771); details: at 1 µM
[8] = molecular target: T2, Serine/threonine-protein kinase D1 (Homo sapiens) (UniProt Q15139); details: at 0.1 µM
T2 sequence (whole entry): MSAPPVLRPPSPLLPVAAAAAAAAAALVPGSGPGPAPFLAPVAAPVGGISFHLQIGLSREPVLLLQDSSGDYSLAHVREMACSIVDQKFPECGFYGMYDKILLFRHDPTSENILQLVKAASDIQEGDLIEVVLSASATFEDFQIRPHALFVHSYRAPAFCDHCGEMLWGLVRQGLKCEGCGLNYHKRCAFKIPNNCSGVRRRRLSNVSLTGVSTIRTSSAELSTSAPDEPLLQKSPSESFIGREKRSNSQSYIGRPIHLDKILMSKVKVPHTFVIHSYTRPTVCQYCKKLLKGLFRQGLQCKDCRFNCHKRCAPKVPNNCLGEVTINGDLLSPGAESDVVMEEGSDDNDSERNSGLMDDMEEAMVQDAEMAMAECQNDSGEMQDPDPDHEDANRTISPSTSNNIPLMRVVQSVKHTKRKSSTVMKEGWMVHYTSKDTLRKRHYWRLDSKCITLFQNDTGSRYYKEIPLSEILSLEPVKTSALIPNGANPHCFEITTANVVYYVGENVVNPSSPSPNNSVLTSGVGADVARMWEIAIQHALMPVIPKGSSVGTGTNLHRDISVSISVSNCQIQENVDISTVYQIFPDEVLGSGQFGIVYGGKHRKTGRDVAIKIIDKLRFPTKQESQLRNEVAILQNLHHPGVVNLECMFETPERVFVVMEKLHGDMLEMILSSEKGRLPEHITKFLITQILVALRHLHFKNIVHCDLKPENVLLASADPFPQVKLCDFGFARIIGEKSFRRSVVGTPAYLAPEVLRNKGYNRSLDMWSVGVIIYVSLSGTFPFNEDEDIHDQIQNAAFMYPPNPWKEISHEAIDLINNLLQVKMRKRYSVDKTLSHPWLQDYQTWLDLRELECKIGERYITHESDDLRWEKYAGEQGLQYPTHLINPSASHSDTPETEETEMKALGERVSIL

[9] = molecular target: T2, Serine/threonine-protein kinase D1 (Homo sapiens); details: at 1 µM
[10] = molecular target: T3, Serine/threonine-protein kinase D2 (Homo sapiens) (UniProt Q9BZL6); details: at 0.1 µM
T3 sequence (whole entry): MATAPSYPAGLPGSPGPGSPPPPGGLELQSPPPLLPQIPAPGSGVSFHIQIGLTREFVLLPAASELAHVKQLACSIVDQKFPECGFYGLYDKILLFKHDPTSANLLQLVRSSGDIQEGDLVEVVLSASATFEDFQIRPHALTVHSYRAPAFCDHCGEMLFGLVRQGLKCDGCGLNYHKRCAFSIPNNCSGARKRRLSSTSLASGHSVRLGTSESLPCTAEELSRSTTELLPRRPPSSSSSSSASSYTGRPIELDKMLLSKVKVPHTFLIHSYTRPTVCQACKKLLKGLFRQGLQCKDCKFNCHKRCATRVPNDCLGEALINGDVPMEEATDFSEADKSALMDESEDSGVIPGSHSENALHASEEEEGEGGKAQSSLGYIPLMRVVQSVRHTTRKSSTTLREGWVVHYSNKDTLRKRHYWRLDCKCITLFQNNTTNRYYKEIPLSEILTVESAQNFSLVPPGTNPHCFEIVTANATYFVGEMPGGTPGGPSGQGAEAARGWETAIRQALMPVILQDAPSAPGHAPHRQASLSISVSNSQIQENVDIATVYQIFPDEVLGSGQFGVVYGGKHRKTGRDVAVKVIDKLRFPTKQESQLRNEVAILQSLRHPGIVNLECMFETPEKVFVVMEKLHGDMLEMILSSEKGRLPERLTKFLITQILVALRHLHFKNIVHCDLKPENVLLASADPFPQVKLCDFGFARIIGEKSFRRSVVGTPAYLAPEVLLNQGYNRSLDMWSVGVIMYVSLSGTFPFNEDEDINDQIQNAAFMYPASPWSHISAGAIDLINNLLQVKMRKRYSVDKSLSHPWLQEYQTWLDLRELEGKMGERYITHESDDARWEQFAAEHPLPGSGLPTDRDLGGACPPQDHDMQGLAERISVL

[11] = molecular target: T3, Serine/threonine-protein kinase D2 (Homo sapiens); details: at 1 µM
[12] = molecular target: T4, Serine/threonine-protein kinase D3 (Homo sapiens) (UniProt O94806); details: at 0.1 µM
T4 sequence (whole entry): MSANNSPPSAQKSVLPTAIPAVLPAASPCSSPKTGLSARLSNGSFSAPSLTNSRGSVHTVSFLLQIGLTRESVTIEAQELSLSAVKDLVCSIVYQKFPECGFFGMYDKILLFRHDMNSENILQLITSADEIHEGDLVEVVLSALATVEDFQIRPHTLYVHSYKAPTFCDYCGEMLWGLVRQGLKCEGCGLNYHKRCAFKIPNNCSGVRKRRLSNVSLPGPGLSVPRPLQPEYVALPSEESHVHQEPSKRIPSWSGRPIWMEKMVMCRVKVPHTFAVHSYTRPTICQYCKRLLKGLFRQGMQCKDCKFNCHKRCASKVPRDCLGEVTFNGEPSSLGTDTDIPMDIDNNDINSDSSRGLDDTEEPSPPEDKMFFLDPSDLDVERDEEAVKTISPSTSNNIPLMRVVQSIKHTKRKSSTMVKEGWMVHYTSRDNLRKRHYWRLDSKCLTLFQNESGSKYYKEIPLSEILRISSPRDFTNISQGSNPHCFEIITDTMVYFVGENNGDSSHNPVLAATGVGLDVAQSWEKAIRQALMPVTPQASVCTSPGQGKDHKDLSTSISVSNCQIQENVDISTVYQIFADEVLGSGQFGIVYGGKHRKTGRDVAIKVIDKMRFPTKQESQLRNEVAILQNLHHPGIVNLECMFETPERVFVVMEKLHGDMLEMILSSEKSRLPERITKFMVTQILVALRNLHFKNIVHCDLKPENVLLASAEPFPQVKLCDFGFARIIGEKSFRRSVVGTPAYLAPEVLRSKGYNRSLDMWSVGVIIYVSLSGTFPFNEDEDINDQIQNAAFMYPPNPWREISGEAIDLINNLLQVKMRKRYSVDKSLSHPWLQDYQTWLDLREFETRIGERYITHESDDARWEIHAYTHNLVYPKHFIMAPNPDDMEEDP

[13] = molecular target: T4, Serine/threonine-protein kinase D3 (Homo sapiens); details: at 1 µM
[14] = molecular target: T5, cGMP-dependent protein kinase 1 (Homo sapiens) (UniProt Q13976); details: at 0.1 µM
T5 sequence (whole entry): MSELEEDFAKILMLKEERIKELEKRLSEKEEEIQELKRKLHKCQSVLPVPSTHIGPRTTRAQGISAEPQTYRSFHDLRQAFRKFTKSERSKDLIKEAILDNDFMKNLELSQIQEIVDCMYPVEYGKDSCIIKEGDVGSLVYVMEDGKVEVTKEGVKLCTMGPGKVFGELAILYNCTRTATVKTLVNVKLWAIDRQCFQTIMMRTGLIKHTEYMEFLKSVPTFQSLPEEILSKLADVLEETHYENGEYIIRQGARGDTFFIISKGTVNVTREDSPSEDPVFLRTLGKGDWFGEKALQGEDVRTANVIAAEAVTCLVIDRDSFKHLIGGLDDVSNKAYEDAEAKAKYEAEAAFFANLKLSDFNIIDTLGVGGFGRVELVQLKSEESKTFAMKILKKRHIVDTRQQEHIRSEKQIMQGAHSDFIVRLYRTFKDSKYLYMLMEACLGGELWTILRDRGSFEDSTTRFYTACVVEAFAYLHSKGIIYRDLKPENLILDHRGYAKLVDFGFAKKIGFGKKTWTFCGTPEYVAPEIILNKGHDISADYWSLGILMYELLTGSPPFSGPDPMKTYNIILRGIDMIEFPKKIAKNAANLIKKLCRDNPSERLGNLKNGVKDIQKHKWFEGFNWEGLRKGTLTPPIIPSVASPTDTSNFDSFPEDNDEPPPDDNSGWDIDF

[15] = molecular target: T5, cGMP-dependent protein kinase 1 (Homo sapiens); details: at 1 µM
[16] = molecular target: T6, cGMP-dependent protein kinase 2 (Homo sapiens) (UniProt Q13237); details: at 0.1 µM
T6 sequence (whole entry): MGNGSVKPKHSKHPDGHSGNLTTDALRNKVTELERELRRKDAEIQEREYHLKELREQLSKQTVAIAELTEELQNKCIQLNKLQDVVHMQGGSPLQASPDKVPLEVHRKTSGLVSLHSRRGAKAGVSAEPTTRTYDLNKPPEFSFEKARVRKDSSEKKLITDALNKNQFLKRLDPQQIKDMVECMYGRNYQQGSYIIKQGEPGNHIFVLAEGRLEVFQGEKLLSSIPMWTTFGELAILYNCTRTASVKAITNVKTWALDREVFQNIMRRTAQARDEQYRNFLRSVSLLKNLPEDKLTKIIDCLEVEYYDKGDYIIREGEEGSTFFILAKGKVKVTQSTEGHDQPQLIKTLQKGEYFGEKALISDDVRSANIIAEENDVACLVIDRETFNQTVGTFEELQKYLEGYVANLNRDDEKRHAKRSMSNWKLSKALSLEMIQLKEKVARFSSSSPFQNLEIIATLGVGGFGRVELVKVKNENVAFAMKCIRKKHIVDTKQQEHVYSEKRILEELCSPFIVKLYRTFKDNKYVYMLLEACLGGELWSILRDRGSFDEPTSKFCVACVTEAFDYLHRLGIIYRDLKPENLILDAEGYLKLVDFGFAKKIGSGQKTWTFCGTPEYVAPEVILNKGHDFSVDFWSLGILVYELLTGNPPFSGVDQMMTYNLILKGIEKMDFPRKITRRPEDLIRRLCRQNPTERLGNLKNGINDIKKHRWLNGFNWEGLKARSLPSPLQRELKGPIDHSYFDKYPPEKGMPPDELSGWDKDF

[17] = molecular target: T6, cGMP-dependent protein kinase 2 (Homo sapiens); details: at 1 µM
[18] = molecular target: T7, cAMP-dependent protein kinase catalytic subunit PRKX (Homo sapiens) (UniProt P51817); details: at 0.1 µM
T7 sequence (whole entry): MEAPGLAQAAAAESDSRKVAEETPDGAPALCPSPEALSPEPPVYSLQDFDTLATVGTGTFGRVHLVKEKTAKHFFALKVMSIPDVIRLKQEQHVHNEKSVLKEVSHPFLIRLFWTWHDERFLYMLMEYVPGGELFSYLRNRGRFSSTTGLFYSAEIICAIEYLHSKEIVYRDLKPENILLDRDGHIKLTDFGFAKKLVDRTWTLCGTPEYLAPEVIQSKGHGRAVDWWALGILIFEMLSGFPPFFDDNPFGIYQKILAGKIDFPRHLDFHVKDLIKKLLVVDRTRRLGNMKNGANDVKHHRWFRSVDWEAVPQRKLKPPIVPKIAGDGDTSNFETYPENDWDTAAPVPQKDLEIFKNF

[19] = molecular target: T7, cAMP-dependent protein kinase catalytic subunit PRKX (Homo sapiens); details: at 1 µM
[20] = molecular target: Rho-associated protein kinase 1 (Homo sapiens) (UniProt Q13464); details: at 0.1 µM;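 note: values are mean percent inhibition of ROCK1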
Chain of Rho-associated protein kinase 1 (Homo sapiens) (Q13464 2-1354 limits assumed): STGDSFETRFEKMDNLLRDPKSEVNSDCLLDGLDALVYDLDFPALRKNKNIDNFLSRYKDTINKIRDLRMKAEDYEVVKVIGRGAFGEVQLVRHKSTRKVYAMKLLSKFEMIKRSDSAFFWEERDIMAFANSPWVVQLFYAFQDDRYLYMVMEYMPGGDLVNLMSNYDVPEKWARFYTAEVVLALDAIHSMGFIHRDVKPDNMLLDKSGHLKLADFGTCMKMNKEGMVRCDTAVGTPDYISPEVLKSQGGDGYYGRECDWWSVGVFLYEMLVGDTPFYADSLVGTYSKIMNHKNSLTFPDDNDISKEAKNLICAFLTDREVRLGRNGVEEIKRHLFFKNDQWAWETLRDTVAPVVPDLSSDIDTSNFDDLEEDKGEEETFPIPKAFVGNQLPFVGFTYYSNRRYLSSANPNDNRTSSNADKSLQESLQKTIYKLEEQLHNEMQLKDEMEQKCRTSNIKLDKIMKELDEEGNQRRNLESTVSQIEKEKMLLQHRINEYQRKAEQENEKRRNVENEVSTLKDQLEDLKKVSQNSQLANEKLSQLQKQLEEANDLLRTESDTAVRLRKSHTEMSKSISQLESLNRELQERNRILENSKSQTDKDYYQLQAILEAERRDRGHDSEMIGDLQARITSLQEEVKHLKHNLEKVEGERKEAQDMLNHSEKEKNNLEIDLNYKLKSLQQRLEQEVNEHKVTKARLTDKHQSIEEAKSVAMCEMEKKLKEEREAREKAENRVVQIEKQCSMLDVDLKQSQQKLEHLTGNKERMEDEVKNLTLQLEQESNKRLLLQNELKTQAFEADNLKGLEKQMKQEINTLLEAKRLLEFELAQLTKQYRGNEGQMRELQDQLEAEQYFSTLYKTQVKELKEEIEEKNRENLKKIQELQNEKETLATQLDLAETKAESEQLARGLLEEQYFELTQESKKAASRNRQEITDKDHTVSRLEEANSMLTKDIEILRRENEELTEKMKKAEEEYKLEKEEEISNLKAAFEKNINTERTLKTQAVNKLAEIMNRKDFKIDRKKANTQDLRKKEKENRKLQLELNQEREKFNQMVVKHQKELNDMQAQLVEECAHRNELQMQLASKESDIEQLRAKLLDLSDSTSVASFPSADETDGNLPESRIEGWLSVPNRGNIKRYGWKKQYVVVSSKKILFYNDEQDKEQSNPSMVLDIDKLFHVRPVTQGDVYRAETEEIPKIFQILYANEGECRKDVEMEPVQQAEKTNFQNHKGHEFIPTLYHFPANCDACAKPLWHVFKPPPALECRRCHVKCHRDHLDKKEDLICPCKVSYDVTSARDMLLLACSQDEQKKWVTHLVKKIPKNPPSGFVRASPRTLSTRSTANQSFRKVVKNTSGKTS

SMILES | inhibition [1] [%] | inhibition [2] [%] | inhibition [3] [%] | inhibition [4] [%] | inhibition [5] [%] | inhibition [6] [%] | inhibition [7] [%] | inhibition [8] [%] | inhibition [9] [%] | inhibition [10] [%] | inhibition [11] [%] | inhibition [12] [%] | inhibition [13] [%] | inhibition [14] [%] | inhibition [15] [%] | inhibition [16] [%] | inhibition [17] [%] | inhibition [18] [%] | inhibition [19] [%] | inhibition [20] [%]
Oc1cccc(-c2nc(-c3ccccc3)[nH]c2-c2ccncc2)c1 | 5.82 | 1.08 | 0.18 | 2.11 | 3.65 | 0.99 | 7.1 | 3.05 | 5.51 | 3.64 | 7.13 | 2.71 | 4.25 | 2.56 | 5.69 | 1.58 | 6.36 | 2.36 | 2.93 | 0.52
CCn1c(-c2nonc2N)nc2ccc(F)cc21 | 5.71 | 2.23 | 1.51 | 4.58 | 6.97 | 1.15 | 4.26 | 4.58 | 6.64 | 5.68 | 5.33 | 6.8 | 6.49 | 3.97 | 14.5 | 8.14 | 41.4 | 3.36 | 6.51 | 2.21
NC(=O)c1sc(-n2cnc3ccccc32)cc1OCc1ccccc1Br | 3.85 | 1.56 | -0.46 | 1.86 | 2.63 | 1.02 | 2.96 | 5.36 | 9.59 | 7.73 | 6.86 | 5.8 | 8.54 | 3.41 | 5.69 | 3.61 | 5.73 | 3.19 | 5.64 | 2.06
